Source: PubChem (National Center for Advancing Translational Sciences (NCATS))
Pf Dd2 growth – qHTS Primary assay for Inhibitors of Plasmodium falciparum Dd2 growth in vitro; P. falciparum Dd2 growth, SYBR Green, 72 h; Potency, µM (doses to about 28.9 µM), for inactives: at the highest dose activity, negative = inhibition, usual class: inhibitors; actives 4.3% (n = 120,000); active means well fitted inhibition curve with a large enough effect;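 further: plate controls were DMSO vehicle for no effect and reference drug for full effect; nearly all actives have a fitted effect of over 65% in size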
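Infected erythrocytes (Dd2, 0.3% parasitemia, 2.5% hematocrit final) are added to compound in RPMI-1640/Albumax II medium, grown 72 h at 37C in low oxygen, then lysed with saponin/Triton-X containing SYBR Green and read by fluorescence.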
* = called active by the depositor; i = inactive; [ ] = remark or other dose. The full list was thinned out, with hits kept by preference. Potency means the concentration at half of the fitted maximal effect.

SMILES | Pf Dd2 growth
COc1cc(=O)n2c(c1C(=O)Nc1ccc(F)cc1Cl)CCCC2 | 32%
CC(C)(C)N1CC(C(=O)NCCCc2ccc(Cl)cc2)CC1=O (centres undefined) | -17%
Cc1nn2c(c1-c1cccnc1N1CCOCC1)N(CCC(C)C)CCC2 | -8%[44.1 µM]
N#Cc1ccc(S(=O)(=O)N2CCc3n[nH]c(=O)n3CC2)cc1 | 42%
COc1ccc2cc(C(=O)N3CCC(Cc4ccc(C(=O)NC5CC5)cc4)CC3)[nH]c2c1 | 4.5µM*
CC1(c2noc(-c3ccccn3)n2)CCN(C(=O)CCC(=O)N2CC(=O)Nc3ccccc32)CC1 | -17%
CSc1ccc(-c2ccc3c(c2)C(=O)N2CC[C@H](NC(=O)C4CCCC4)[C@H]2C(=O)N3)cc1 | i
CS(=O)(=O)N1C[C@@H](COc2cccnc2)[C@H](c2ccccn2)C1 | 3%
COc1ccc(CN2COc3ccc4c(-c5ccccc5)cc(=O)oc4c3C2)cc1 | 1.1µM*
CCN1CC(CN(C)C(=O)c2cc(Cn3c(C)nc4ccccc43)[nH]n2)CC1=O (centres undefined) | -1%
O=C(C1CCCC1)N1CCCCCC1CN1CCOCC1 (centres undefined) | i
COc1cccc2ccc(-c3c(-c4ccccc4)ncn3CCNC(C)=O)nc12 | -28%
CCNC(=O)N1CCCCCNC(=O)[C@@H]2CCCC[C@@H]21 | 6%
Cc1nn(C(=O)c2ccccc2)c(C)c1Sc1ccc(Cl)cc1 | 11µM*
O=C1NCCN2CC3(CCN(S(=O)(=O)c4cccc(F)c4)CC3)CC12 (centres undefined) | -8%
CCSc1ncc(-c2c(-c3ccccc3)ncn2CC[C@@H](C)CO)cn1 | -26%
Cc1cccc(-c2nn3c(=O)cc(CN4CCN(S(=O)(=O)c5ccc(Cl)cc5)CC4)nc3s2)c1 | 8.9µM*
O=C(Nc1ccccc1)N(Cc1ccc2c(c1)OCO2)C1CCN(Cc2ccccc2)CC1 | -28%
CCn1cc(CNC(=O)c2cc(-c3ccc(C)c(C)c3)nc3ccccc23)c(C)n1 | i
O=C(c1cccnc1OC1CCN(S(=O)(=O)c2ccccc2)C1)N1CCCCC1 (centres undefined) | i
CC(C)(Oc1nn(CC2CCOCC2)c2ccccc12)C(=O)NC1CCOCC1 | -8%[44.1 µM]
COc1cccc(NC(=O)Nc2cccc(-c3cn4cccnc4n3)c2)c1 | i
CN(C(=O)CN1CCOCC1)C1CCc2nn(C)c(=O)n2CC1 (centres undefined) | 24%
CCn1nccc1C(=O)N1CCCC(n2c(C)cnc2COC)C1 (centres undefined) | 5%
COc1ccccc1N1CCN(c2csc3ccccc3c2=O)CC1 | -10%
SMILES | Pf Dd2 growth
CC(=O)c1cccc(C(=O)N2CCC3(CC2)NC(=O)N(Cc2ccc(C)cc2)C3=O)c1 | i
CCCCS(=O)(=O)N1CCN(C2CCN(CCOC)C2=O)CC1 (centres undefined) | -11%
COCC(=O)N1CC[C@@H](CC(=O)O)[C@@H](CCN2CCN(c3ccc(F)cc3)CC2)C1 | -22%[44.1 µM]
COc1ccc(-c2noc(-c3cccn3CC(=O)N3CCc4ccccc43)n2)cc1F | 25%
O=c1cc(CN2CCCCC2c2ccccn2)[nH]c2ccc(F)cc12 (centres undefined) | -10%
CC(C)c1cccc(NC(=O)CN2C(=O)C(c3ccccc3)=NC23CCCC3)c1 | i
COc1cc(CN2CCN(c3ccc(C#N)cn3)CC2CCO)cc(OC)c1 (centres undefined) | -23%
C[C@@H]1CN(Cc2noc(C3CCCC3)n2)CC[C@@]1(O)C1CCC1 | -24%
CCc1c(CN2CCN(c3cccc(C)c3)C(C)C2)csc1C (centres undefined) | 0%
O=C1CCN(S(=O)(=O)c2ccccc2)CCCN(C(=O)CC2CCCCC2)CCN1 | -25%
COCCNC(=O)C[C@@H]1C[C@H]2O[C@H](CNCc3ccccc3C)[C@@H](O)[C@H]2O1 | -2%[44.1 µM]
CCOc1ccc(S(=O)(=O)N2CCCN(C)c3ccccc32)cc1 | -25%
Cc1ncc(CN2CCC(C(=O)Nc3cccc(-c4cc5ccccc5[nH]4)c3)CC2)cn1 | 8.9µM*
Cc1noc(C)c1-c1cc(-c2ccc(CN(C)C)cc2)cn2cncc12 | 2.8µM*
CC1=C(C(=O)Nc2cccnc2)C(c2ccc(Cl)cc2)n2nc(-c3ccccc3)nc2N1 (centres undefined) | i
O=C(C1CC(=O)N(C2CCCC2)C1)N1CCN(c2ccc(Cl)cn2)CC1 (centres undefined) | 12%
Cc1ccc(-c2c(C(=O)N3CCN(c4cccc(C)c4)C(C)C3)oc(=O)c3ccccc23)cc1 (centres undefined) | 4.5µM*
CC(C)C12CN3CC(C(C)C)(CN(C1)C3c1ccccn1)C2=O (centres undefined) | 8.9µM*
O=C(Cc1ccc(Cl)cc1)NC1CCN(c2ccccc2)C1=O (centres undefined) | -10%
CC(=O)NC[C@H]1OC[C@@H](NC2CCCC2)[C@@H]1O | -12%[44.1 µM]
COc1ccccc1OCCCn1c(C2CC(=O)N(c3ccccc3Cl)C2)nc2ccccc21 (centres undefined) | -26%
COCCN(C)C(=O)C1(C)CN(Cc2ccccc2)Cc2ccc(NCC(C)C)nc21 (centres undefined) | i
CCOC(=O)c1cccc(NC(=O)CCn2c(-c3ccc(F)cc3)cc(C(=O)OCC)c2C)c1 | 0.1µM*
O=C(Nc1ccc([C@H]2OCC(=O)N(C3CCOCC3)[C@@H]2CO)cc1)c1cnccn1 | 6%[44.1 µM]
Cc1ccc(-c2nc(C(=O)NCc3ccc4c(c3)OCO4)no2)cc1 | i
SMILES | Pf Dd2 growth
COc1cccc(CN2CC(Oc3ccccc3C(=O)NCc3ccccc3)C2)c1 | 3.5µM*
CCOc1ccccc1N1CCN(Cc2ccc(=O)n(CC)c2)CC1 | -7%
O=C(Cn1c(=O)n(-c2cccc(Cl)c2)c(=O)c2sc3ccccc3c21)NC1CCCCC1 | 27%
CC(C)c1ccc(CN2CCc3ncc(C(=O)Nc4ccccc4)n3CC2)cc1 | 13µM*
Cc1ccc(/C=C/c2onc(C)c2S(=O)(=O)N2CCC(C(=O)Nc3cc(C)ccc3C)CC2)cc1 | 11%
COCCN1CCOC[C@H]2CCN(C(=O)c3ccco3)C[C@H]21 | i
Cc1cccc(OCC(=O)N2CCC(c3n[nH]c(=O)n3Cc3ccc(F)cc3)CC2)c1 | 11µM*
COc1ccccc1OCCNC(=O)C1(C)CCCCC(=O)N1 (centres undefined) | -1%
COCc1cc(C[C@@H]2CC[C@H](O)[C@@H](CNC(=O)c3ccccc3)O2)no1 | -21%[44.1 µM]
CCCN(C)C(=O)CCc1ccc2c(c1)CN(S(C)(=O)=O)CCO2 | i
Cc1ccc(CNC(=O)CC2=C3CCCCC3N(Cc3ccc(F)cc3)C2=O)cc1 (centres undefined) | i
COc1ccccc1CNC(=O)c1cnn(-c2ccc(F)cc2F)c1C1CCN(C(=O)OC(C)(C)C)CC1 | 10µM*
COc1ccc(-c2cc(-c3cccc(NC(C)=O)c3)cn3cncc23)cn1 | 2µM*
